PI5P4K alpha inh = inhibitors of human PI5P4K alpha. P48426. PI5P4Kalpha enzyme, ADP-Glo luminescence, 60 min; active compounds read low. max response, %. hit rate 1.2% among 330,000. AID 652105; active means max response of -50% or lower; inconclusive means between -30% and -50%; inactive means -30% or higher; further: value at the top dose of about 77 µM; on the % scale 0 is the no-effect control and ±100 the full control effect
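ADP-Glo luminescence end-point read after a 60 min room-temperature kinase reaction of PI5P4Kalpha plus substrate, initiated with ATP at 5 microM final. Buffer: 0.038 M HEPES pH 7.4, EGTA, 0.1% CHAPS, 5% DMSO.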
POLK inh = inhibitors of human DNA polymerase kappa. purified Pol kappa, fluorescent DNA synthesis assay, 10 min. Potency, µM (titrated, usually from 107 µM), for the others: at the top dose activity, negative = inhibition, hits mostly inhibitors. hit rate 0.53% among 400,000. Q9UBT6; further: potency means the concentration at half of the fitted maximal effect; on the % scale 0 is the no-effect control and ±100 the full control effect
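Activity was followed as the change in fluorescence between reads at 0 and 10 min after starting the reaction with 50 nM substrate. Beforehand, 10 nM polymerase had been preincubated with compound for 15 min at room temperature.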
Pol iota inh = DNA polymerase iota (human) inhibition | Q9UNA4 | Pol iota fluorescent replication assay, 10 min | Potency, µM (top dose mostly 115 µM), for inactives: at the top dose activity, negative = inhibition, usual class: inhibitors | hit rate 1% among 390,000; further: potency means the concentration at half of the fitted maximal effect
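Fluorescent replication assay read twice, at 0 min and 10 min after adding 50 nM (final) substrate. Enzyme (10 nM) and compounds were first incubated 15 min at room temperature; enzyme-free buffer wells were negative controls.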
ALOX12 inh = inhibitors of human 12S-lipoxygenase ALOX12 | P18054 | purified 12hLO, xylenol orange hydroperoxide absorbance | Potency, µM (doses to about 108 µM), inactives show at the highest dose activity change, negative = inhibition, actives largely listed as inhibitors | hit rate 1.1% among 580,000; further: potency means the concentration at half of the fitted maximal effect; on the % scale 0 is the no-effect control and ±100 the full control effect
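Purified human 12hLO (150 nM final) in 25 mM Hepes, 0.01% Triton X-100, pH 7.0 was preincubated 15 min at room temperature with compound. Then 40 uM arachidonic acid was added, 30 min. Hydroperoxide was read by Fe-XO absorbance ratio 573/405 nm.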
POLH inh = inhibitors of human DNA polymerase eta; Q9Y253; recombinant Pol eta, fluorescent DNA replication assay; AID 588591; hit rate 1.2% among 390,000; Potency, µM (top dose mostly 114 µM), for the others: at the top dose activity change, negative = inhibition, most hits filed as inhibitors; further: potency means the concentration at half of the fitted maximal effect; on the % scale 0 is the no-effect control and ±100 the full control effect
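Fluorescent replication assay: 50 nM final substrate added after a 15 min room-temperature compound preincubation with 10 nM enzyme. Signal taken at 0 min and again at 10 min.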
Pol beta inh = DNA polymerase beta (human) inhibition; P06746; Pol beta primer extension/strand displacement, fluorescence kinetic; Potency, µM (top dose mostly 114 µM), inactives show at the top dose activity change, negative = inhibition, most hits filed as inhibitors; hit rate 1.3% among 340,000; AID 485314; further: potency means the concentration at half of the fitted maximal effect; on the % scale 0 is the no-effect control and ±100 the full control effect
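Enzyme-only controls used 10 nM Pol beta; buffer lacking enzyme served as negative control. Compound preincubated 15 min, then 50 nM substrate added; 0 and 10 min reads at room temperature.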
PGK validate = blocks T. brucei phosphoglycerate kinase; TbPGK coupled GAPDH assay, Kinase-Glo luminescence; Potency, µM (series often up to 57.5 µM), without a hit: top-dose activity change, negative = inhibition, usual class: inhibitors; AID 686980; shares compounds with POLK inh; hit rate 79% among 500; further: potency means the concentration at half of the fitted maximal effect; on the % scale 0 is the no-effect control and ±100 the full control effect; nearly all actives have a fitted effect of over 65% in size
POLI cherry-pick = Confirm cherry-picked inhibitors of human polymerase iota; shares compounds with POLK inh; Pol iota primer extension, TAMRA/BHQ fluorescence; Potency, µM, actives largely listed as inhibitors; hit rate 77% among 1,500; AID 720496; further: potency means the concentration at half of the fitted maximal effect
Starred values were filed as active, the others as inactive; ? = inconclusive; . = no result shown; [ ] = dose if it differs, or a comment. The list is not random: actives were taken first. Their share in the collection is about 2.9%. Unless noted, the call rests on the fitted dose curve; in most records, active means well fitted curve in the direction sought with a large enough effect; inconclusive means small, poorly fitted or top-dose-only effect, or another doubt; inactive means no such curve, though single readings can be large; an effect the other way counts as inactive or inconclusive.

SMILES | PI5P4K alpha inh | POLK inh | Pol iota inh | ALOX12 inh | POLH inh | Pol beta inh | POLI cherry-pick | others
N#CNc1nc(O)cc(=O)[nH]1 | -77.9* | 79.4µM* | ? | . | ? | -25.9% | . | PGK validate=?
O=C(Cn1c2ccccc2c(=O)c2ccccc21)N/N=C/c1cc([N+](=O)[O-])ccc1N1CCCCCC1 | 1.0 | -7.1% | 45.4% | 12.6% | 2.82µM* | 2.51µM* | ?
N#Cc1cccnc1SCc1cccc(C(F)(F)F)c1 | . | . | . | -17.8% | . | . | .
CCOc1ccc(NC(=O)Cn2cc(C(=O)c3ccc(CC)cc3)c(=O)c3cc(C)ccc32)cc1 | . | -8.9% | 16.3% | -4.3% | 50.1µM* | ? | ?
CCCCNC(=O)c1nc2cc(C)c(C)cc2nc1-c1cccc(C(F)(F)F)c1 | . | . | . | -18.6% | . | . | .
COc1ccc(OC)c(N/C=C/C(=O)c2ccccc2)c1 | -17.0 | -11.0% | -0.3% | 17.3% | 0.5% | 20.7% | . | PGK validate=18.3µM*
Cc1ccc2cccc(NC(=O)C(C)Oc3cccc(C)c3C)c2n1 (centres undefined) | . | . | . | 0.2% | . | . | .
COC(=O)c1ccc(CSc2nc3ccccc3s2)o1 | . | -6.3% | 4.1% | -20.3% | -15.4% | -11.5% | .
C(=C\c1nc2ccccc2[nH]1)/c1ccccc1 | . | -19.9% | 6.3% | ? | -2.3% | 4.1% | . | PGK validate=16.3µM*
Cc1ccc(-n2nc3c(N4CCC(C(=O)NCCc5ccco5)CC4)nnc(C)c3c2C)cc1 | -9.6 | -2.6% | ? | 51.9% | -2.0% | -17.9% | .
O=C(c1ccc2c3n(nc2c1)-c1ccccc1CO3)N1CCCCC1 | -22.1 | 6.4% | 35.6% | 5.3% | -7.4% | 5.2% | . | PGK validate=9.19µM*
Cc1cc(=O)oc2cc(OCC(=O)N/N=C/c3ccccc3O)ccc12 | -1.2 | -8.0% | 29.4% | 28.0% | 17.8µM* | 3.16µM* | ?
CCN(CC)CCOc1ccc2c(c1)C(=NO)c1cc(OCCN(CC)CC)ccc1-2 | . | ? | 20µM* | ? | ? | 39.8µM* | 75.2*
O=S(=O)(NNC(=S)Nc1ccc(S(=O)(=O)Nc2ncccn2)cc1)c1ccc(Br)cc1 | 1.2 | 1.9% | 13.5% | -41.5% | -4.4% | 16.0% | .
Cc1ccc2c(Cl)cc(Cl)c(OCc3nccn3C(F)F)c2n1 | . | . | . | -0.7% | . | . | .
Cc1ccccc1C(=O)Nc1ccc2c(C#N)c3nc4ccccc4nc3n2c1 | ? | -27.4% | 40.1% | ? | 10µM* | ? | ?
COc1ccc(OCCOC(=O)COc2ccc3ccccc3c2)cc1 | . | . | . | -27.0% | . | . | .
COc1ccc(N(C(=O)c2snc(C(N)=O)c2N)C(C(=O)NC2CCCC2)c2cccs2)cc1OC (centres undefined) | 0.9 | -18.1% | 8.91µM* | -0.9% | ? | ? | ?
Cc1cc(NC(=O)CSc2ccc(-c3nc4cc(C)c(C)cc4[nH]3)cn2)no1 | . | 8.3% | 22.7% | . | -16.4% | -0.4% | . | PGK validate=4.9%
CCN(CC)c1ccc2nc3ccccc3[n+](CC)c2c1 | ? | -34.5% | ? | . | ? | ? | . | PGK validate=32.6µM*
O=C(CCc1ncc(-c2c(F)cccc2F)o1)Nc1ccc(F)cc1 | . | . | . | -41.2% | . | . | .
Cc1cc(C)cc(NC(=O)CSc2nc3[nH]ncc3c(=O)[nH]2)c1 | -4.3 | 5.6% | -2.6% | ? | -13.4% | 6.0% | .
O=C(Nc1ccccc1)Nc1ccc(C(=O)N2CCCC2)cc1 | -26.3 | -15.6% | -26.8% | 10.5% | -2.2% | 23.6% | . | PGK validate=16.3µM*
COc1ccc(OC)c(/C=N/NC(=O)c2cc3c(OC)cccc3[nH]2)c1 | -1.1 | -16.0% | 18.9% | 0.0% | -19.3% | -10.1% | .
Cc1cccc(C(=O)NC2CCCCC2C)c1 (centres undefined) | . | . | . | -24.3% | . | . | .
